Only some compounds are listed: those with a hit (about 11% of all), similar ones and a draw of the others.
G9a inh: qHTS Assay for Inhibitors of Histone Lysine Methyltransferase G9a. Histone-lysine N-methyltransferase EHMT2 (Homo sapiens), Q96KQ7. AID 504332, 2011. G9a H3K9 monomethylation, AlphaScreen, 2 h. Potency, µM (series often up to 102 µM), for inactives: at the top dose activity, negative = inhibition, actives largely listed as inhibitors. 8.8% of 350,000 active; note: % is set by controls: 0 for no effect and ±100 for the full control effect; nearly all actives have a fitted effect of over 75% in size
Target sequence (Q96KQ7 913-1193 limits assumed): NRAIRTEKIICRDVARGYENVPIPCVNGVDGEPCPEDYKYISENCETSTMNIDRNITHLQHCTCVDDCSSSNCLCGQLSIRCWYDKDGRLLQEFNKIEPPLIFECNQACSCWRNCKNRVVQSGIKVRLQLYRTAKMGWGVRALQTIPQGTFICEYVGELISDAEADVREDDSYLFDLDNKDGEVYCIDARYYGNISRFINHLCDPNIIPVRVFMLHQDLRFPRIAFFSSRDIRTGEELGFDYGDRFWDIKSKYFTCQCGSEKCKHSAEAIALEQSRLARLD
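Enzyme 20 nM + cpd, 15 min RT; add b-H3K9 pep 500 nM / SAM 20 uM; 2 h RT; anti-H3K9me1 Ab 0.5 ug/mL + SA donor / anti-rabbit acceptor beads 20 ug/mL each, 10 min; AlphaScreen read.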
JMJD2A Tudor inh: qHTS Assay for Inhibitors of JMJD2A-Tudor Domain. AlphaScreen JMJD2A-Tudor / H3K4me3 peptide binding. Potency, µM (doses to about 114 µM), for inactives: at the highest dose activity change, negative = inhibition, actives largely listed as inhibitors. 4.4% of 390,000 active; note: % is set by controls: 0 for no effect and ±100 for the full control effect; nearly all actives have a fitted effect of over 50% in size
BAZ2B inh: qHTS Assay for Inhibitors of BAZ2B. Bromodomain adjacent to zinc finger domain protein 2B (Homo sapiens), Q9UIF8. AlphaScreen BAZ2B-H3K14Ac peptide displacement. Potency, µM (doses to about 114 µM), without a hit: top-dose activity change, negative = inhibition, hits mostly inhibitors. 4.4% of 360,000 active; note: % is set by controls: 0 for no effect and ±100 for the full control effect; nearly all actives have a fitted effect of over 60% in size
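BAZ2B (50 nM) with biotin-H3(5-23)K14Ac peptide (50 nM) in PBS pH 7.4, 0.01% Tween-20, preformed 30 min, then compound 30 min at room temperature; top concentration 110uM. AlphaScreen streptavidin donor/nickel chelate acceptor beads (10 ug/mL final), 20 min dark, signal read.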
L3MBTL1 inh: qHTS Assay for the Inhibitors of L3MBTL1 | Lethal(3)malignant brain tumor-like protein 1 (Homo sapiens), Q9Y468 | AlphaScreen L3MBTL1–H3K9me1 peptide binding | Potency, µM (doses to about 57.1 µM), for the others: at the highest dose activity, negative = inhibition, actives largely listed as inhibitors | 0.66% of 230,000 active; note: % is set by controls: 0 for no effect and ±100 for the full control effect; nearly all actives have a fitted effect of over 60% in size
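Read-out is AlphaScreen signal from streptavidin donor and nickel chelate acceptor beads (10 ug/mL final each) bridging L3MBTL1 (50 nM) and biotinylated K9-monomethylated H3(1-15) peptide (75 nM), after 30 min compound exposure at room temperature.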
HP1b binding inh: HTS for Inhibitors of HP1-beta Chromodomain Interactions with Methylated Histone Tails; Chromobox protein homolog 1 (Homo sapiens), P83916; Potency, µM (doses to about 114 µM), without a hit: at the top dose activity change, negative = inhibition, hits mostly inhibitors; AlphaScreen HP1-beta / biotin-H3K9me3 peptide binding; 0.56% of 390,000 active; note: nearly all actives have a fitted effect of over 70% in size
Target sequence (P83916 whole entry, looked up): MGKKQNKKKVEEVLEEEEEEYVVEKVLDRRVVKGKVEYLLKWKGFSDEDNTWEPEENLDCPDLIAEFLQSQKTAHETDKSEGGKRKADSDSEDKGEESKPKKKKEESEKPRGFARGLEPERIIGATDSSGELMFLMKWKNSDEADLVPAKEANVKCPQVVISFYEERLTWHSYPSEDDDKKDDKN
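Compound inhibition of the preformed complex between 50 nM HP1-beta and 50 nM biotinylated H3K9me3 peptide was read by AlphaScreen. Buffer was PBS pH 7.4 with 0.01% Tween-20. Incubations ran 30 min at room temperature, with 10 ug/mL donor/acceptor beads.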
* marks the source's active call; other numbers are inactive results; ? = inconclusive; . = not tested or not shown; [ ] = remark or other dose. Calls come from the whole dose curve; as a rule, active = well fitted inhibition curve with a large enough effect; inconclusive = small, poorly fitted or top-dose-only effect; inactive = no such curve, though single readings can be large or run the other way. Potency is the fitted concentration of half-maximal effect.

SMILES	G9a inh	JMJD2A Tudor inh	BAZ2B inh	L3MBTL1 inh	HP1b binding inh
CCOC(=O)C1=C(N)Oc2cc(O)ccc2C1c1cccc([N+](=O)[O-])c1 (stereo unspecified)	.	?	40µM*	-15%	-17%
COc1ccc(/C=N/NC(=O)c2[nH]c3ccc(Br)cc3c2-c2ccccc2)c(C(=O)O)c1OC	?	?	50µM*	-13%	16%[57 µM]
CC(OC(=O)c1cc(=O)[nH]c2ccccc12)C(=O)N1C(C)CCCC1C (stereo unspecified)	25%[2.33 µM]	18µM*	3%	3%	44%
CC(NCC1(N2CCOCC2)CCCCC1)C(=O)N1CCc2ccccc21 (stereo unspecified)	?	2.8µM*	40µM*	.	?
CCc1ccc(CN(Cc2ccco2)c2cnc(S(C)(=O)=O)nc2C(=O)Nc2c(C)cccc2C)cc1	?	?	?	.	17%
CN(C)C(=O)CSc1ccc(S(=O)(=O)N2CCCC2)cn1	56µM*	-3%	-3%	-1%	26%
CCOC(=O)C1CCCN(C(=O)CCc2ccccc2)C1 (stereo unspecified)	6%	-15%	-4%	-3%	21%
S=c1[nH]nc(Cn2cnc3ccccc32)n1-c1ccccc1	8.9µM*	4.5µM*	-15%	-19%	-7%
CC(C)Cn1c(=O)c2sccc2n2c(CCCC(=O)NCCc3ccc(Cl)cc3)nnc12	-30%[59 µM]	-8%	?	.	26%
CN(C)c1ccc(/C=C/C(=O)c2cccnc2)cc1	11%	32%	5%	21%	74%
O=C(Nc1ccc2oc(-c3ccncc3)nc2c1)c1ccc2c(c1)OCCO2	20µM*	56µM*	56µM*	.	-19%
CCc1ccc(S(=O)(=O)c2nnn3c2nc(Nc2ccc(F)cc2)c2cc(Cl)ccc23)cc1	8%[59 µM]	1%	-1%	.	34%
C=CCn1c(-c2cc(OC)cc(OC)c2)n[nH]c1=S	?	32µM*	13%	8%	26%
CN(C)c1ccc(C(CNS(=O)(=O)c2ccc(Br)cc2)N2CCCC2)cc1 (stereo unspecified)	18µM*	45µM*	35µM*	.	?
CC(=O)N1CCc2c(sc(NC(=O)C3CCCCC3)c2C(N)=O)C1	?	-9%	5%	13%	41%
Cc1ccc(OCCOc2ccc(S(=O)(=O)N3CCCC3)cc2C(N)=O)cc1	8%[12.7 µM]	-7%	1%	3%	57%
Cc1ccccc1N=CC=C1OC(C)(C)C(C)(C)O1	40µM*	-13%	1%	-9%	22%
COCCCn1c(=S)[nH]c2sc3c(c2c1=O)CCCS3	4.5µM*	-18%	?	29%	27%
C=CCN(C(=O)CSc1nc2c(sc3ccccc32)c(=O)n1CCN(CC)CC)c1ccccc1	45µM*	?	?	.	-9%
CCOc1ccc(CNC(=O)Cn2cc3c(n2)-c2c(oc(C(=O)N4CCOCC4)c2C)CC3)cc1	?	56µM*	?	.	27%
Cc1cc(C)nc(N/N=C/c2ccc(Cl)cc2)n1	45µM*	-5%	2%	-5%	33%
Fc1ccc(-n2c(CN3CCCCC3)n[nH]c2=S)cc1	45µM*	?	-11%	-5%	41%
NC(=S)NNc1ccc(Cl)c(Cl)c1	13µM*	?	?	.	-13%
CC1CCC2(CC1)OCC1(CCC3(COC4(CCC(C)CC4)OC3)C1=O)CO2 (stereo unspecified)	.	2%	-1%	9%	16%
C#CCOCCOCCOCCNc1nc(N2CCN(C(=O)[C@H](CO)n3cc([C@@H](N)C(C)C)nn3)CC2)nc(N2CCN(C(=O)[C@H](CCC(=O)O)n3cc([C@@H](N)CCCCN)nn3)CC2)n1	.	?	.	-3%	43%
SMILES	G9a inh	JMJD2A Tudor inh	BAZ2B inh	L3MBTL1 inh	HP1b binding inh
CC1(C)CC(=O)C(=CN2CCN(C(=O)c3ccco3)CC2)C(=O)C1	?	-1%	3%	0%	51%
COc1ccc(NC(=O)C/C(C)=N/NC(=O)c2cnccn2)c(OC)c1	11%	-18%	5%	.	22%
Cc1ccccc1NCc1cccn1-c1nnc(N2CCC(C)CC2)s1	-4%[59 µM]	-28%	16%[57.1 µM]	.	10%
COc1ccc(-c2nc(O)c3cnccn23)cc1	?	-14%	-22%	10%	17%
COc1ccc(OC)c2c1nc1n2CCS1	1.8µM*	-8%	-22%	1%	?
CC(=O)O[C@H]1C[C@@H]2CCC3C(CC[C@@]4(C)[C@H]3C[C@H]([N+]3(C)CCCCC3)[C@@H]4OC(C)=O)[C@@]2(C)C[C@@H]1[N+]1(C)CCCCC1 (stereo partly specified)	9%[12.7 µM]	.	.	.	.
O=C(Nc1ccc(CN2CCOCC2)cc1)c1ccc(-c2cc(Cl)ccc2Cl)o1	-13%[59 µM]	-11%	-36%	.	11%
CCOC(=O)c1ccc(NCc2ccc(N(C)C)cc2)cc1	10µM*	?	11µM*	?	-11%
C=CCN1C(=O)/C(=c2\sc3nc(=O)c(Cc4ccccc4Cl)nn3c2=O)c2ccccc21	11µM*	71µM*	?	-9%	?
COc1cc2nc(CN(CCC(C)C)Cc3nc4cc(OC)c(OC)cc4c(=O)[nH]3)[nH]c(=O)c2cc1OC	?	-6%	17%	4%	50%
NS(=O)(=O)c1ccc(NC(=S)N2CCN(c3cccc(Cl)c3)CC2)cc1	8.9µM*	-2%	2%	-4%	-19%
COc1cc2c(cc1OC)C1=C(C#N)CCC(=NC(=O)c3ccc(Cl)cc3)N1CC2	101%[59 µM]	-1%	-7%	0%	40%
COC(=O)/C(C#N)=C/c1c(N2CCN(C)CC2)nc2ccccn2c1=O	-13%[2.33 µM]	-4%	3%	.	8%
CCCCOc1ccccc1C(=O)N(Cc1ccco1)C1CCS(=O)(=O)C1 (stereo unspecified)	-4%[59 µM]	-14%	?	.	20%[57 µM]
S=c1[nH]nc(-c2cc(-c3ccccc3)n[nH]2)n1/N=C/C=C/c1ccccc1	8.9µM*	?	-27%	-16%	20%
Cc1ccc(C)c(SC2=NS(=O)(=O)c3ccccc32)c1	.	-6%	.	.	.
Cc1ccc(NC(=O)c2cc(S(=O)(=O)N3CCc4ccccc43)cn2C)c(Cl)c1	-30%[59 µM]	1%	-36%	.	16%
CCCn1c(=S)[nH]c2sc3c(c2c1=O)CCCC3	-5%	-33%	-4%	.	22%
CCC(C(=O)Nc1ccc(C(C)C)cc1)n1nc(C)n2c(cc3cc(C)ccc32)c1=O (stereo unspecified)	5%[59 µM]	-20%	-12%	.	5%

Screening results deposited in PubChem BioAssay by National Center for Advancing Translational Sciences (NCATS).
